Experimental findings from PubChem BioAssay (NCI) are described below.

The panel holds about 83,000 compounds, 20% with a hit somewhere; the sample as a whole holds those more often.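 Percent growth is the endpoint: 0 to 100 indicates growth inhibition (40 means 60% inhibition), 0 means no net growth, and negative values indicate cell death.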 Activity calls are given as the source filed them. Rule for the calls: active = growth percent below 10; inactive = the rest.

This experiment concerns HL-60(TB) leukemia. Briefly: NCI-60 one-dose screen, 48 h (100 = growth as untreated, 0 = no growth, -100 = all killed). The conditions noted are these: 10 µM unless noted.
In the case of `COc1cc(OC)cc(C2C(C#N)=C(N)Oc3c2ccc2ccc(O)cc32)c1` (centres undefined), the growth is -23.8% (active). For `CCCCCn1cnc2c(=S)nc[nH]c21` the value was 95% (inactive); for `Cc1c2c(c(C)c3c1oc1cc(O)ccc13)C(=O)N(CCN1CCCCC1)C2=O`, 99.3% (inactive); for `CCCC(CCC)NCC(O)c1cc(-c2ccc(C(F)(F)F)cc2)nc(C(F)(F)F)c1` (centres undefined), -46.3% (active).

`CC/C(=C(/c1ccc(Cl)cc1)c1ccc(OCCN(C)C)cc1)c1ccc(Cl)cc1`: the growth is 64.9% (inactive).

Regarding `COc1cc(/C=C/CO)cc(OC)c1O[C@@H]1O[C@H](CO)[C@@H](O)[C@H](O)[C@H]1O`, the growth is 85.9% (inactive). Next, `O=C(O)c1cn(C2CC2)c2cc(N3CCN(C(=O)Nc4nc(-c5ccc(Cl)cc5)cs4)CC3)c(F)cc2c1=O`: -26.2% (active); `CCN(CC)c1ccc(/C=N/NC(=O)c2ccc(S(C)(=O)=O)cc2)c(O)c1`: -18.5% (active). For `COc1cc(-c2ccc(-c3ccc(C(=N)N)nc3)s2)cc(OC)c1OC` the value was -40.6% (active); for `O=C(CN1C(=O)S/C(=C\C(Cl)=C\c2ccccc2)C1=O)NC1CCS(=O)(=O)C1` (centres undefined), 18.6% (inactive); for `CN(C)c1ccc(C#Cc2c(F)cccc2Cl)cc1`, 79% (inactive).

With `OCC1OC(n2ccc3c2ncn2ncnc32)C(O)C1O` (centres undefined), the growth was -14.4% (active). On to `CCOC(=O)N1CCc2c(sc3nc4nc[nH]n4c(=O)c23)C1`, for which the growth was 103% (inactive).

For the compound `COc1ccc(-c2nc3ncccn3c2-c2nnc(-c3ccsc3C)o2)cc1`, the growth was 92.5% (inactive).

On to `COc1ccc(-c2cc3cnc4ccccc4c3oc2=O)cc1`, for which the growth was 94.2% (inactive). Next, `COC(=O)[C@]12CCC(C)(C)C[C@H]1[C@H]1/C(=N/OCCc3nn[nH]n3)C[C@@H]3[C@@]4(C)CC[C@H](OC(C)=O)C(C)(C)[C@@H]4CC[C@@]3(C)[C@]1(C)CC2`: 10.4% (inactive); `COc1cccc(-c2nc(SCC(=O)Nc3ccc(C(=O)/C=C/c4ccc(OC)c(OC)c4)cc3)[nH]c(=O)c2C#N)c1`: 98.2% (inactive); `COc1ccc(S(=O)(=O)c2ccc(C(N)=O)cc2)cc1NC(=O)c1[nH]c(C)c2c1CCCCC2=O`: 4.2% (active).

Consider `CC[C@@H](C(=O)[C@H](C)[C@H](O)[C@@H](C)[C@H]1O[C@H]([C@@H](CC)C(=O)N(CC)CC)CC[C@H]1C)C1O[C@]2(C=C[C@@H](O)[C@]3(CC[C@@](C)([C@H]4CC[C@](O)(CC)[C@H](C)O4)O3)O2)[C@H](C)C[C@@H]1C` (some centres undefined), for which the growth is -28.8% (active). Next, `CCN(CC)CCNc1c(C)cc(CO)c(Cl)c1C`: 107% (inactive); `CN(/C(N)=N/N=C/c1c2ccccc2cc2ccccc12)C1CCCCC1`: 35.4% (inactive); `CN(C(=S)S(=O)(=O)C12CC3CC(CC(C3)C1)C2)c1ccccc1`: 11.5% (inactive). Next, `Cc1[nH]c(-c2nc3ccccc3[nH]2)c(C)c1C(=O)N1CCOCC1`: 111% (inactive).

Consider `O=P(O)(c1ccccc1)c1ccccc1I`, for which the growth is 117% (inactive).

As to `NCCNc1nc2ccc(F)cc2c2c(=O)c3cc(F)ccc3sc12`, the growth was 21.2% (inactive). Next, `Oc1ccc(/C=N/Nc2nc3ccccc3s2)c(O)c1`: 0.859% (active); `Cc1ccc(S(=O)(=O)N2CCc3ccc(O)c4c3C2Cc2ccc3c(c2-4)OCO3)cc1` (centres undefined): -8.02% (active); `C=C(C)[C@@H]1C[C@H](O)Cc2cc(F)ccc2N1`: -20.3% (active). Next, `Cc1cc2nc(CC(=O)c3ccncc3)c(=O)[nH]c2cc1C`: 89.8% (inactive). For `O=C=NC(c1ccccc1)(c1ccccc1)c1ccccc1` the value was 102% (inactive); for `O=C(/C=C/c1cccc(O)c1)c1cccc(-n2cc(-c3ccc(Cl)cc3)[nH]c2=O)c1`, -6.19% (active); for `CC1(C)N=C(N)N=C(N)N1c1cccc(/C=C/C=C/c2cccc([N+](=O)[O-])c2)c1`, 12% (inactive). On to `COc1ccc(/C(=N\O)c2cc(C)c(OC)c(C)c2)cc1O`, for which the growth is -18.3% (active).

Turning to `c1ccc2c(c1)Nc1cc3ccccc3cc1N2`, the growth was 7.75% (active). As to `O=C(NCCCN1CCN(CCCNC(=O)C2CCCCC2)CC1)C1CCCCC1`, the growth was 98.9% (inactive). For `COC(=O)c1cc([N+](=O)[O-])cc([N+](=O)[O-])c1Cl` the value was 55.4% (inactive). Turning to `Cn1cc(-c2ncnc3ccc(-c4cnc(Cl)c(NS(C)(=O)=O)c4)cc23)c2ccccc21`, the growth is 17.9% (inactive). Next, `FC(F)(F)c1cc(-c2nnc3n2N=C(Cl)CS3)cc(C(F)(F)F)c1`: 93.2% (inactive); `O=CCCCC(O)C=O` (centres undefined): 92.2% (inactive).
